# Screens from PubChem.
# The full list was thinned out, with hits kept by preference.
# nsP2pro primary: Primary qHTS for inhibitors of NSP2Pro chikungunya virus (CHIKV); 1.1% of 31,000 active; FRET peptide cleavage, nsP2pro, fluorescence 1 h; Potency, µM (titrated, usually from 24.9 µM), inactives show at the highest dose activity change, negative = inhibition, hits mostly inhibitors; calls by dose curve; note: nearly all actives have a fitted effect of over 60% in size
#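 Recombinant nsP2pro (150 nM) was preincubated with compound 15 min at room temperature in 10 mM Tris-HCl pH 8.0, 0.01% Tween 20. Peptide 2 FRET substrate (2.5 uM) was then added and fluorescence read after 1 h. Seven-point series, up to 25 uM.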
# Starred values were filed as active, the others as inactive; i = inactive; [ ] = another dose, or the depositor's remark. % is set by controls: 0 for no effect and ±100 for the full control effect; potency is the fitted concentration of half-maximal effect.
SMILES,nsP2pro primary
O=C(c1ccccn1)N1C[C@@H]2C[C@H](C1)c1ccc(NS(=O)(=O)c3cccc(F)c3)c(=O)n1C2,-5.8%
O=C(c1ccc(Br)o1)N1C[C@@H](CO)[C@H](c2ccncc2)C1,i
Cc1ccc(OCCn2c(CCNC(=O)NC3CCCCC3)nc3ccccc32)cc1,-15.8%
O=C(NCC(=O)N1CCCC1)Nc1ccc2cnccc2c1,0.1%
CC(=O)c1cccc(NC(=O)c2c(C)nn(-c3ccc(F)cc3)c2-n2cccc2)c1,10µM*
OCc1ccc(-c2ccc3ncnc(N4CCOCC4)c3c2)o1,12.6µM*
O=C(NCc1c(F)cc(F)cc1F)c1cn2c(c(O)c1=O)C(=O)N1[C@H]3CC[C@H](C3)O[C@@H]1C2,55.0%
O=C(O)c1cc(N=Nc2ccc(O)c(C(=O)O)c2)ccc1O,-17.7%
CN(CCC1CCCO1)c1ncnc2ccc(-c3ccc4c(c3)OCO4)cc12 (stereo not drawn),-4.6%
CC(=O)c1ccc(N2CCN(S(=O)(=O)c3ccc4[nH]c(=O)oc4c3)CC2)cc1,i
Cc1ccc(Cl)cc1N1CCN(CCNC(=O)Nc2ccc(Cl)cc2)CC1,-12.6%
Cc1ccccc1Sc1ccc(/C=C2\SC(=S)NC2=O)cc1[N+](=O)[O-],82.6%
COc1ccc(C(=O)N2CCC(c3ncc(C)n3C(C)C)C2)cc1 (stereo not drawn),2.2%
C[C@@H]1C[C@H](O)/C=C/[C@H](O)[C@@H](O)CC(=O)O1,-17.3%
COC(=O)C1=C(C)NC(C)=C(C(=O)OCC(C)=O)C1c1ccccc1[N+](=O)[O-] (stereo not drawn),12.4µM*
Cc1ccc(CNc2ncnc3ccc(-c4oc(-c5ccccc5)nc4C)cc23)o1,i
Cc1cc(-c2ccc(N=Nc3ccc4c(S(=O)(=O)O)cc(S(=O)(=O)O)c(N)c4c3O)c(C)c2)ccc1N=Nc1ccc2c(S(=O)(=O)O)cc(S(=O)(=O)O)c(N)c2c1O,12.4µM*
Cc1cc(C)nc(NC(=S)N2CCN(c3nc4ccccc4o3)CC2)c1,i
COc1ccc(-c2cc([C@H]3CN4CC[C@H]3C[C@@H]4COC(=O)Nc3ccccc3)n(C)n2)cc1,i
COc1ccc(C(=O)NC2CCN(c3ccnc4ccnn34)C2)cc1 (stereo not drawn),-3.8%[39.2 µM]
CCn1c(=O)n([C@H]2CCCN(c3nccc(-c4cc5ccccc5o4)n3)C2)c2ccccc21,-0.7%
CN(C)C1C(=O)C(C(N)=O)=C(O)C2(O)C(=O)C3=C(O)c4c(O)ccc(Cl)c4C(C)(O)C3CC12 (stereo not drawn),-2.7%
COc1ccc(CN(C(=O)COc2ccccc2OC)C2CCS(=O)(=O)C2)cc1 (stereo not drawn),-19.5%
CN1CCCC2(C1)CN(C)c1ccc(C(=O)NCC3CCCCC3)cc12 (stereo not drawn),i
Cc1ccc(S(=O)(=O)Nc2cnccc2C(=O)Nc2nc(-c3ccc(Cl)cc3)cs2)cc1,i
SMILES,nsP2pro primary
O=C(NCc1ccccc1)c1cn(C2CNC2)nn1,-29.8%
CCOc1ccc(NC(=O)c2c(NCc3cccnc3)sc3c2CCC(C)C3)cc1 (stereo not drawn),11.2µM*
CCC(C)NC(=O)c1cccc(-c2ccc(OC)nn2)c1 (stereo not drawn),i
CCN(CC)CCNc1ccc2ncn3c4ccc(O)cc4c(=O)c1c23,101.2%
O=C(CC1CCCC1)N1CC[C@@H]2COCCN(Cc3ccccc3)[C@@H]2C1,-26.9%
O=C1COCC2(CN(c3ccc(C(F)(F)F)cn3)C2)CN1c1ccccc1F,11.2µM*
COc1cc(Nc2nc(-c3ccncc3)nc3ccccc23)ccc1N1CCN(C)CC1,-3.0%
COc1ccc2c(O[C@H]3CC4C(=O)N(C)CCCC/C=C\[C@@H]5C[C@@]5(C(=O)NS(=O)(=O)C5CC5)NC(=O)[C@@H]4C3)cc(-c3nc(C(C)C)cs3)nc2c1C (stereo partly drawn),72.7%
CCOC(=O)[C@H](CS)NCCN[C@@H](CS)C(=O)OCC,11.1µM*
O=C1Cc2c(-c3ccccc3OCc3ccccc3)n[nH]c2CN1Cc1ccccn1,i
Cc1cc(C)nc(NC(=S)N2CCN(c3cncc4ccccc34)CC2)c1,-3.9%
Cc1c(P(=S)(c2ccccc2)c2ccccc2)[n+]2ccccc2n1CCCCCc1ccccc1,1.2%
Cc1nc(C)c(C(=O)N2CCCC2c2nc(CCOCC3CCCC3)no2)s1 (stereo not drawn),-0.9%
CCOc1cccc(CNc2ccc(O)cc2)c1OCc1ccccc1Cl,11.2µM*
CC1(C)[C@@H](O)CC[C@]2(C)[C@H]3CC=C4[C@@H]5C[C@](C)(C(=O)O)CC[C@]5(C)CC[C@@]4(C)[C@]3(C)CC[C@@H]12,22.1%
O=C(NCc1ccncc1)c1nc2c(o1)CCN(CCCc1ccccc1)CC2,14.1µM*
O=C(c1ccoc1)N1CCC(Nc2cccn3ncnc23)CC1,-3.7%
O=C(Cc1cccn1-c1ccc(F)cc1)N1CCCCC1,-20.2%
CC(C(=O)O)c1ccc(CC2CCCC2=O)cc1 (stereo not drawn),-2.3%
C[C@]12CC[C@H]3[C@@H]([C@H](O)CC4=CC(=O)CC[C@@]43C)[C@@H]1CC[C@@H]2O,2.9%
CN(C)c1ccc(-c2ccc(=O)n(CC(=O)NCCc3ccccc3)n2)cc1,i
O=C(O)Cc1cccn1-c1ccc(Cl)cc1,4.47µM*
CC1=C2C[C@@]3(C)C(CCC[C@@H]3C)C(O)C2(O)OC1=O (stereo partly drawn),11.1µM*
